Data: PubChem BioAssay (NCI)
The panel holds about 79,000 compounds, 15% with a hit somewhere; the sample as a whole holds those more often. Cut-off read from the data, not from the text of the source: active = growth inhibition above about 70%; inactive = the rest.

Legend:
[1] = NCI Yeast Anticancer Drug Screen. Data for the rad50 strain (AID 155);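 note: 0% = growth of vehicle-only cultures of the same strain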; conditions: S. cerevisiae rad50 strain growth inhibition; at 50.0 µM; hits give high values
In short: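 Relative growth inhibition (compound vs vehicle) was measured in yeast with a defined repair-gene alteration.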

[2] = NCI Yeast Anticancer Drug Screen. Data for the mec2-1 strain (AID 157); conditions: S. cerevisiae mec2-1 strain, at 50.0 µM, hits give high values
In short: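 Mutant yeast (mec2-1) grown with compound; growth inhibition relative to vehicle control reported.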

[3] = NCI Yeast Anticancer Drug Screen. Data for the sgs1 mgt1 strain (AID 161);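 note: 0% = growth of cultures given vehicle only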; conditions: S. cerevisiae sgs1 mgt1 strain, at 50.0 µM, hits give high values
In short: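 Compounds are added to genetically altered yeast, and growth is compared with cultures given vehicle alone to give percent inhibition.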

[4] = NCI Yeast Anticancer Drug Screen. Data for the cln2 rad14 strain (AID 165);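 note: 0% = growth equal to vehicle treated cultures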; conditions: S. cerevisiae cln2 rad14 strain, at 50.0 µM, hits give high values
In short: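 Readout is yeast growth inhibition versus vehicle-treated controls, using a strain with cln2 and rad14 alterations exposed to compound.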

[5] = NCI Yeast Anticancer Drug Screen. Data for the bub3 strain (AID 167); conditions: S. cerevisiae bub3 mutant strain, at 50.0 µM, hits give high values
In short: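 Screening used yeast with an engineered genetic alteration affecting cell cycle control. Compound-exposed cultures were compared with vehicle cultures, and reduced growth was taken as inhibition.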

[6] = NCI Yeast Anticancer Drug Screen. Data for the mlh1 rad18 strain (AID 175); conditions: S. cerevisiae mlh1 rad18 strain growth inhibition; at 50.0 µM; hits give high values
In short: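 Genetically defined yeast (DNA repair-deficient) exposed to compounds; growth inhibition determined relative to vehicle.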

Measured: growth inhibition

Cc1cccc(-[n+]2noc(N)n2)c1
inactive: [1] 29.1% | [2] 22.2% | [3] 2.25% | [4] -3.35% | [5] 1.95% | [6] 40.6%

O=C(O)c1ccc(OCc2ccccc2)cc1
inactive: [1] 12.6% | [2] 11.2% | [3] 38% | [4] -1.85% | [5] -28.1% | [6] 19.9%

Cc1cc(C(=O)NN)c(C#N)c(=O)[nH]1
inactive: [1] 2.2% | [2] -5.55% | [3] -2.15% | [4] -17.5% | [5] 2.6% | [6] -0.5%

Cc1ccnc(Nc2nc3ccccc3[nH]2)n1
inactive: [1] 7.1% | [2] -10.9% | [3] 4.5% | [4] 14.1% | [5] 8.6% | [6] 8.85%

CCOC(=O)c1ccc(Nc2sc(C(=O)c3ccc(Br)cc3)c(N)c2C#N)cc1
inactive: [1] -9.4% | [2] -23.6% | [3] 12.6% | [4] 20.3% | [5] -3.6% | [6] -2.05%

Nc1ccn(C2CC(N)C(CO)O2)c(=O)n1 (stereo not drawn)
inactive: [1] 16.1% | [2] 7.15% | [3] 9.25% | [4] 19.8% | [5] 6.9% | [6] 32.4%

Cc1cc(C(=O)c2ccccc2)cc(C)c1O
inactive: [1] 12.2% | [2] -3.35% | [3] 12.8% | [4] 5.2% | [5] -0.4% | [6] 30.4%

COc1cc(OC)c2cc(C(=O)c3ccc(C#N)cc3)c(=O)oc2c1
inactive: [1] 17% | [2] -12.1% | [3] 25.1% | [4] 31% | [5] 35.1% | [6] 32.2%

O=Cc1ccc(O)c(O)c1
inactive: [1] 17.6% | [2] -6.5% | [3] 11.6% | [4] 7.75% | [5] 4.05% | [6] 18.9%

COc1nc2ccccc2s1
inactive: [1] 18.6% | [2] -15.2% | [3] 13.1% | [4] 10.9% | [5] 1.5% | [6] 22.4%

N#Cc1ccc(OC(=O)Nc2cc(Cl)cc(Cl)c2)cc1
inactive: [1] -6.5% | [2] -21.9% | [3] -3.65% | [4] 12.9% | [5] -4% | [6] -3.55%

NC(=S)c1c(N)n(C2OC(CO)C(O)C2O)c2ncnc(N)c12 (stereo not drawn)
inactive: [1] 7.2% | [2] -9.7% | [3] 7.1% | [4] -3.15% | [5] -5.5% | [6] 2.55%

OCC(O)COc1ccc(Cl)cc1Cl (stereo not drawn)
inactive: [1] 22.2% | [2] 6.25% | [3] 25.8% | [4] 8.85% | [5] 10.1% | [6] 16.8%

CCC12OC(COc3ccccc3)CN1CCN2c1ccccc1 (stereo not drawn)
inactive: [1] -12.2% | [2] -6.15% | [3] -10.7% | [4] 3.15% | [5] -15.1% | [6] -11.5%

Nc1cc(N)ncn1
inactive: [1] -1.3% | [2] -18.9% | [3] 3.6% | [4] 22.5% | [5] -10.1% | [6] 26.7%

Cc1ccc(OC(=O)c2ccccc2)cc1
inactive: [1] 9.3% | [2] -9.65% | [3] -18.6% | [4] -6.75% | [5] -8.6% | [6] -14.6%

CC(=O)OCC1CCC(COC(C)=O)CC1 (stereo not drawn)
inactive: [1] 9.75% | [2] -30.6% | [3] -10.4% | [4] -5.95% | [5] 19.7% | [6] -3.9%

O=C(CCl)Oc1ccc([N+](=O)[O-])cc1
inactive: [1] 20.8% | [2] 21.9% | [3] 23.8% | [4] 11.7% | [5] 19.8% | [6] 26.6%

Cc1ccc(S(N)(=O)=O)cc1Cl
inactive: [1] 10.1% | [2] -20.1% | [3] 13.2% | [4] 5.8% | [5] -1.5% | [6] 16.6%

O=c1cc(C(F)(F)F)[nH]c(=S)[nH]1
inactive: [1] -21.9% | [2] -5.05% | [3] -15.8% | [4] -20.9% | [5] -24.8% | [6] -26.2%

O=S(=O)(OCCOS(=O)(=O)c1ccccc1)c1ccccc1
inactive: [1] 31.9% | [2] 1.45% | [3] -0.9% | [4] -27.9% | [5] -9.1% | [6] 50.7%

COC(=O)C1=C(C)C(=O)CC1
inactive: [1] 16.7% | [2] -1.5% | [3] 11.8% | [4] -11.9% | [5] 13.9% | [6] 14.2%

S=C(NCc1ccccc1)N1CCC(CCCC2CCN(C(=S)NCc3ccccc3)CC2)CC1
inactive: [1] -9.45% | [2] -32.1% | [3] -3.6% | [4] 6% | [5] 2.85% | [6] -7.35%

CC(C)c1ccc(C(=O)OCCCl)cc1
inactive: [1] 29.7% | [2] 9% | [3] 6.6% | [4] -3.05% | [5] -4.2% | [6] 23.8%

O=c1cc(Cl)nc2ccccn12
inactive: [1] 18.6% | [2] -1.1% | [3] -11% | [4] -52.3% | [5] -3.85% | [6] 4.5%

Cc1cc(Cl)cc(Cc2cc(Cl)cc(C)c2O)c1O
inactive: [1] 50.1% | [2] 24.1% | [3] 55% | [4] 29% | [5] 22.1% | [6] 20.6%

CC(=O)C1C(=O)C(=O)N(c2cccc([N+](=O)[O-])c2)C1=O (stereo not drawn)
inactive: [1] -40% | [2] -23.9% | [3] -8.75% | [4] -9.3% | [5] -23.4% | [6] -54.3%

CCOC(=N)CC(=O)Nc1cccc(C)c1Cl
inactive: [1] -2.85% | [2] -14.1% | [3] -11.4% | [4] 18.6% | [5] 8.5% | [6] -3.3%

CC(=O)C[n+]1ccc(C)cc1Sc1ccccc1C
inactive: [1] 8.4% | [2] -18.1% | [3] 6.85% | [4] 4.4% | [5] -3.35% | [6] 33.8%

CCOC(C=O)OCC
inactive: [1] 0.6% | [2] 6% | [3] 4.35% | [4] -9% | [5] -4.3% | [6] -10.9%

S=c1nc2[nH]c3ccccc3c2n[nH]1
inactive: [1] 8.45% | [2] -17.9% | [3] -5.65% | [4] -7.3% | [5] -8.95% | [6] 6.45%

COc1ccc(C2CC(c3ccccc3)=Nc3ccccc3S2)cc1 (stereo not drawn)
inactive: [1] -12.1% | [2] -17.9% | [3] 16% | [4] -11.3% | [5] 25.2% | [6] 0.95%

COc1nc(Nc2cccc(C(F)(F)F)c2)nc(OC)n1
inactive: [1] 8.5% | [2] -8% | [3] 15.4% | [4] 7.9% | [5] 23.2% | [6] 6.25%

Cc1c(Cl)cccc1NC(=S)NC(=O)c1ccccc1
inactive: [1] 23.7% | [2] 28.2% | [3] 14.8% | [4] 0.4% | [5] 35.4% | [6] 18.1%

O=S(=O)(O)c1cccnc1
inactive: [1] 12.4% | [2] 6% | [3] 10.7% | [4] -11.6% | [5] -2.25% | [6] 15.8%

N#Cc1ccc(OC(=O)Nc2c(Cl)cc(Cl)cc2Cl)cc1
inactive: [1] -10.2% | [2] -14.7% | [3] 15.4% | [4] 23.2% | [5] 30.4% | [6] 9.95%

NC(CSSCC(N)C(=O)O)C(=O)O (stereo not drawn)
inactive: [1] -11.6% | [2] -20% | [3] 1.35% | [4] 4% | [5] -20.9% | [6] -2.05%

CC(C)C1CCC(C)C(O)C1 (stereo not drawn)
inactive: [1] 26.7% | [2] 6.35% | [3] 8.55% | [4] 8.9% | [5] -0.55% | [6] 12.8%
